This note sets out measurements from PubChem BioAssay (NCATS).

Records with an inconclusive call do not appear. Calls of active or inactive are those of the source. Calls come from the whole dose curve; as a rule, active = well fitted curve in the direction sought with a large enough effect; inconclusive = small, poorly fitted or top-dose-only effect, or another doubt; inactive = no such curve, though single readings can be large; an effect the other way counts as inactive or inconclusive.

A short description of test [1]: qHTS of pediatric cancer cell lines to identify multiple opportunities for drug repurposing: Primary screen for Saos-2 cells (AID 1347097). Note: nearly all actives have a fitted effect of over 40% in size. Note: potency is the fitted concentration of half-maximal effect. An outline of the steps:
(§1)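 Readout: CellTiter-Glo luminescence, 48 h treatment. Controls DMSO (neutral) and bortezomib 2.3 µM final (positive). Potency and efficacy taken from primary-screen concentration-response curves.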

Test [2] in a line: qHTS of pediatric cancer cell lines to identify multiple opportunities for drug repurposing: Primary screen for SK-N-SH cells (AID 1347098). Note: nearly all actives have a fitted effect of over 65% in size. Note: potency is the fitted concentration of half-maximal effect. The method in brief:
(§2)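 Cells (500-1,000/well) rested 5 h, then received compounds for 48 h; metabolically active cells were measured by CellTiter-Glo luminescence. Final concentrations spanned up to 46 µM (MIPE, 11-point) or 0.59 nM-46 µM (NPC, 8-point) in primary screens, 11-point in follow-ups.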

A short description of test [3]: qHTS of pediatric cancer cell lines to identify multiple opportunities for drug repurposing: Primary screen for NB1643 cells (AID 1347099). Note: nearly all actives have a fitted effect of over 50% in size. Note: potency is the fitted concentration of half-maximal effect. An outline of the steps:
as §1

Test [4] can be described thus: qHTS of pediatric cancer cell lines to identify multiple opportunities for drug repurposing: Primary screen for LAN-5 cells (AID 1347100). Note: potency is the fitted concentration of half-maximal effect. The method in brief: (§3)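 Cells (500-1,000/well) in growth media were settled 5 h at 37 degrees C, then given compounds for 48 h. Viability was read as CellTiter-Glo luminescence. Primary runs used MIPE at 11 points (0.78 nM-46 µM) and NPC at 8 points (0.59 nM-46 µM); follow-ups used 11 points.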

A short description of test [5]: qHTS of pediatric cancer cell lines to identify multiple opportunities for drug repurposing: Primary screen for BT-12 cells (AID 1347101). Note: nearly all actives have a fitted effect of over 25% in size. Note: potency is the fitted concentration of half-maximal effect. The method in brief: as §2
The nature of test [6]: qHTS of pediatric cancer cell lines to identify multiple opportunities for drug repurposing: Primary screen for Rh18 cells (AID 1347102). Note: nearly all actives have a fitted effect of over 65% in size. Note: potency is the fitted concentration of half-maximal effect. An outline of the steps: as §3
A short description of test [7]: qHTS of pediatric cancer cell lines to identify multiple opportunities for drug repurposing: Primary screen for RD cells (AID 1347104). Note: nearly all actives have a fitted effect of over 55% in size. Note: potency is the fitted concentration of half-maximal effect. An outline of the steps: as §1
Test [8] in a line: qHTS of pediatric cancer cell lines to identify multiple opportunities for drug repurposing: Primary screen for control Hh wild type fibroblast cells (AID 1347106).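 Note: series mostly up to about 46 µM; a drop in luminescence marks cytotoxicity and a rise apparent proliferation; nearly all actives have a fitted effect of over 55% in size.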 An outline of the steps:
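Viability after 48 h compound treatment at 37C, 500-1,000 cells/well, read as ATP luminescence with CellTiter-Glo. Primary screens used 11-point (MIPE, 0.78 nM-46 µM) or 8-point (NPC, 0.59 nM-46 µM) final concentrations; follow-up screens used 11-point dilutions.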

Test [9] is described as follows: qHTS of pediatric cancer cell lines to identify multiple opportunities for drug repurposing: Primary screen for Rh30 cells (AID 1347107). Note: series mostly up to about 46 µM; nearly all actives have a fitted effect of over 75% in size. The method in brief: as §3
Test [10] can be described thus: qHTS of pediatric cancer cell lines to identify multiple opportunities for drug repurposing: Primary screen for Rh41 cells (AID 1347108). Note: nearly all actives have a fitted effect of over 70% in size. Note: potency is the fitted concentration of half-maximal effect. An outline of the steps: as §1
Test [11] can be described thus: qHTS of pediatric cancer cell lines to identify multiple opportunities for drug repurposing: Confirmatory screen for A673 cells (AID 1347110).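 Note: cells exposed to compound for 48 h before the viability read; nearly all actives have a fitted effect of over 65% in size.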 Note: potency is the fitted concentration of half-maximal effect. The method in brief:
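A673 cells seeded at 500-1,000 cells/well, rested 5 h, then dosed; primary MIPE 11-point (0.78 nM to 46 µM), NPC (0.59 nM to 46 µM); confirmatory 11-point. CellTiter-Glo luminescence after 48 h.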

Test [12] in a line: qHTS of pediatric cancer cell lines to identify multiple opportunities for drug repurposing: Confirmatory screen for SK-N-MC cells (AID 1347111).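 Note: cells exposed to compound for 48 h before the readout; nearly all actives have a fitted effect of over 70% in size.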 Note: potency is the fitted concentration of half-maximal effect. The method in brief: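 Metabolically active cells were quantified by ATP-dependent luminescence (CellTiter-Glo, 15 min at room temperature) following 48 h treatment. Cells had been plated at 500-1,000 per well and settled for 5 h beforehand.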

Test [13] is described as follows: qHTS of pediatric cancer cell lines to identify multiple opportunities for drug repurposing: Confirmatory screen for DAOY cells (AID 1347114). Note: nearly all actives have a fitted effect of over 65% in size. The method in brief:
(§4)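 Viability measured as metabolically active cells via CellTiter-Glo luminescence following 48 hours of compound exposure, 11-point dilutions in confirmatory testing. 500-1,000 cells/well plated 5 hours before dosing; controls were DMSO and 2.3 µM bortezomib.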

Test [14] can be described thus: qHTS of pediatric cancer cell lines to identify multiple opportunities for drug repurposing: Confirmatory screen for NB-EBc1 cells (AID 1347115).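 Note: cells exposed to compound for 48 h before the viability read; nearly all actives have a fitted effect of over 45% in size.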 An outline of the steps: as §3
A short description of test [15]: qHTS of pediatric cancer cell lines to identify multiple opportunities for drug repurposing: Confirmatory screen for SJ-GBM2 cells (AID 1347116). Note: nearly all actives have a fitted effect of over 60% in size. The method in brief: as §4
Test [16] is described as follows: qHTS of pediatric cancer cell lines to identify multiple opportunities for drug repurposing: Confirmatory screen for BT-37 cells (AID 1347117). Note: nearly all actives have a fitted effect of over 55% in size. Note: potency is the fitted concentration of half-maximal effect. An outline of the steps:
as §3

A short description of test [17]: qHTS of pediatric cancer cell lines to identify multiple opportunities for drug repurposing: Primary screen for MG 63 (6-TG R) cells (AID 1347105). Note: nearly all actives have a fitted effect of over 50% in size. An outline of the steps: as §1
The nature of test [18]: qHTS of pediatric cancer cell lines to identify multiple opportunities for drug repurposing: Confirmatory screen for LAN-5 cells (AID 1347113). Note: nearly all actives have a fitted effect of over 65% in size. Note: potency is the fitted concentration of half-maximal effect. The method in brief:
as §3

Test [19] is described as follows: qHTS of pediatric cancer cell lines to identify multiple opportunities for drug repurposing: Primary screen for OHS-50 cells (AID 1347103). Note: nearly all actives have a fitted effect of over 40% in size. Note: potency is the fitted concentration of half-maximal effect. The method in brief: as §2
Test [20] can be described thus: qHTS of pediatric cancer cell lines to identify multiple opportunities for drug repurposing: Confirmatory screen for MG 63 (6-TG R) cells (AID 1347119). Note: potency is the fitted concentration of half-maximal effect; nearly all actives have a fitted effect of over 55% in size. The method in brief:
as §3

Regarding `CCCC(=O)O[C@]1(C(=O)CO)CC[C@H]2[C@@H]3CCC4=CC(=O)CC[C@]4(C)[C@H]3[C@@H](O)C[C@@]21C`, the Potency result in [1], in test [2], in test [3], in [4], in [5] and in [6] was “inactive” in each case. For the same molecule, the Potency entry in [7], in [8], in test [9], in test [10], in test [11] and in [12] was “inactive” in each case. Further, the Potency result in test [13], in test [14], in test [15] and in test [16] was “inactive” each time.
`CC1(C)OC[C@@H](COC(=O)CCc2ccc(OC[C@@H](O)CNCCNC(=O)N3CCOCC3)cc2)O1`: the Potency entry in test [1], in test [2], in [3], in test [4], in [5] and in [6] was “inactive” each time. For the same molecule, the Potency result in [7], in test [17], in test [8], in test [9] and in test [10] was “inactive” in each case.
For the molecule `CN1C(CCl)Nc2cc(Cl)c(S(N)(=O)=O)cc2S1(=O)=O` (stereo not given), the Potency result in test [1], in test [2], in test [3], in test [4], in [5] and in [6] was “inactive” each time. Also, the Potency result in [7], in test [17], in [8], in test [9] and in test [10] was “inactive” in each case.
Turning to `OCc1ccccc1O`, the Potency result in test [1], in [2], in test [3], in test [4], in test [5] and in test [6] was “inactive” in each case. Moreover, the Potency result in test [7], in test [17], in test [8], in test [9] and in [10] was “inactive” each time.
On to `CC(C)(C)NC(=O)[C@@H]1CN(Cc2cccnc2)CCN1C[C@@H](O)C[C@@H](Cc1ccccc1)C(=O)N[C@H]1c2ccccc2C[C@H]1O`, for which the Potency result in test [1], in [2], in test [3], in [4], in test [5] and in [6] was “inactive” in each case. In addition, the Potency result in test [7], in test [8], in test [9] and in [10] was “inactive” in each case.
Regarding `NC(=O)CC[C@@H]1NC(=O)[C@H](Cc2ccccc2)NC(=O)[C@H](Cc2ccc(O)cc2)NC(=O)CCSSC[C@@H](C(=O)N2CCC[C@H]2C(=O)N[C@@H](CCCN=C(N)N)C(=O)NCC(N)=O)NC(=O)[C@H](CC(N)=O)NC1=O`, the Potency entry in [1], in test [2], in test [3], in [4], in test [5] and in test [6] was “inactive” in each case. Further, the Potency entry in test [7], in [8], in test [9], in test [10], in test [11] and in test [12] was “inactive” each time. In addition, the Potency entry in test [18], in [13], in [14], in test [15] and in test [16] was “inactive” throughout.
On to `O=C(O)CCCCC(=O)O`, for which the Potency entry in test [1], in test [2], in [3], in [4], in test [5] and in test [6] was “inactive” throughout. Further, the Potency entry in test [7], in test [17], in test [8] and in test [10] was “inactive” each time.
For the molecule `CCN(CC)CCOC(=O)C(c1ccccc1)C1CCCCC1` (stereo not given), the Potency is 23.7 µM (active) in test [1], 30.7 µM (active) in [2] and 21.9 µM (active) in [19]. The Potency result in test [3], in test [4], in test [6], in test [17], in [8] and in test [9] was “inactive” in each case.
Consider `CCC(=O)c1c(O)cc(O)cc1O`, for which the Potency entry in test [1], in test [2], in test [3], in [4], in test [5] and in [6] was “inactive” in each case. Also, the Potency result in [7], in [8], in test [9] and in test [10] was “inactive” each time.
On to `CO/N=C1\CN(c2nc3c(cc2F)c(=O)c(C(=O)O)cn3C2CC2)CC1CN` (stereo not given), for which the Potency result in test [1], in test [2], in [3], in test [4], in [6] and in test [19] was “inactive” throughout. For the same molecule, the Potency result in [7], in test [8], in test [9] and in test [10] was “inactive” in each case.
On to `C[C@]12CC[C@H]3[C@@H](CCC4=CC(=O)CC[C@@]43C)[C@@H]1CC[C@@H]2C(=O)CO`, for which the Potency entry in test [1], in [2], in test [3], in test [4], in [6] and in test [7] was “inactive” in each case. In addition, the Potency entry in [17], in test [8], in test [9] and in [10] was “inactive” each time.
For the molecule `CCCCCCC[N+](CC)(CC)CCCCc1ccc(Cl)cc1`, the Potency is 6.68 µM (active) in test [1]; 19.4 µM (active) in test [2]; 13.3 µM (active) in test [3]; 2.99 µM (active) in test [4]; 7.77 µM (active) in test [5]; 11.9 µM (active) in test [6]. The Potency in [7] is 13.3 µM (active); in [10], 15 µM (active); in test [11], 3.69 µM (active); in [12], 9.27 µM (active); in [18], 8.27 µM (active); in test [16], 5.22 µM (active). Moreover, the Potency in [20] was 13.1 µM (active). The Potency result in test [8] and in test [13] was “inactive” each time.
